Source: PubChem BioAssay
Some of the results follow. Unmarked numbers belong to inactive results. Calls of active or inactive are those of the source.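 The calls were made as follows, unless noted: active = mean inhibition of the triplicate above the hit cutoff set for the earlier primary screen (cut at about 25% in these data); inactive = the rest.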

Target: Platelet-activating factor acetylhydrolase (Homo sapiens) (UniProt Q13093)
Experiment: inhibition of plasma PAF acetylhydrolase – biochemical, fluorescence polarization, human, confirmation (AID 463230);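 also: 0% = enzyme with DMSO and 100% = wells lacking pPAFAH enzyme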
Conditions: recombinant pPAFAH, FP-Rh probe fluorescence polarization; at 3.39 µM; hits give high values

Platelet-activating factor acetylhydrolase (Homo sapiens), sequence (Q13093 whole entry, looked up): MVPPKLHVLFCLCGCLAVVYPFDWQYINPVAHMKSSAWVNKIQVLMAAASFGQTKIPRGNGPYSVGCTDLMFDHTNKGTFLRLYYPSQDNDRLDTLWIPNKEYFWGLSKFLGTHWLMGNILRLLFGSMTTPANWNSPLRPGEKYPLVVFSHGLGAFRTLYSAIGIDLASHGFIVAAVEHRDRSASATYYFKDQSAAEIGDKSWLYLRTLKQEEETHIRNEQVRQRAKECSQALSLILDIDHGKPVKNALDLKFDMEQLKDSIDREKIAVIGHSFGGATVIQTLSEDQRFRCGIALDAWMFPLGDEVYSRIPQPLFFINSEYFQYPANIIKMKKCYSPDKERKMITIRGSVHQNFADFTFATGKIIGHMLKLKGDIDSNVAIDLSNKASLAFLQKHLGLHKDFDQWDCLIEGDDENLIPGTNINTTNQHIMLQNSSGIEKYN

SMILES	inhibition
Oc1c(Br)cc(/C=N/NC(=S)NCC2CCCO2)cc1Br (stereo not given)	36.3% (active)
CN(C)S(=O)(=O)c1cccc(-c2nn(-c3ccccc3)cc2/C=C2\SC(=S)N(CC(=O)O)C2=O)c1	40.4% (active)
COC(=O)c1cc(S(=O)(=O)Nc2ccc(C)c(F)c2)c[nH]1	24.1%
OC(CNCC1CCCO1)Cn1c2ccc(Br)cc2c2cc(Br)ccc21 (stereo not given)	37.2% (active)
CC(C)C1N=C2c3ccccc3N=C(SCC(=O)c3ccc(O)c(O)c3)N2C1=O (stereo not given)	54.5% (active)
COc1ccc(/C=C/C(=O)c2cc(Br)ccc(=O)c2O)cc1	20.5%
CC(=O)N1CCN(C(=O)c2cc(-c3ccc(C)o3)nc3ccccc23)CC1	5.07%
Cc1ccc(-n2c(C)cc(/C=C(\C#N)C(=O)NCC3CCCO3)c2C)cc1 (stereo not given)	63.7% (active)

Target: Protein-arginine deiminase type-4 (Homo sapiens) (UniProt Q9UM07)
Experiment: protein arginine deiminase 4 blockade, retest – biochemical, fluorescence polarization, confirmation (AID 488796;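 active = mean inhibition across replicates above the hit cutoff set by the earlier primary screen, cut at about 15% in these data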;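 also: inhibitors block active-site labeling by the probe so polarization falls; 0% = PAD4 with probe and DMSO and 100% = probe without PAD4 enzyme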)
Conditions: recombinant PAD4, RCA probe fluorescence polarization; at 6.36 µM; hits give high values

Protein-arginine deiminase type-4 (Homo sapiens), sequence (Q9UM07 whole entry, looked up): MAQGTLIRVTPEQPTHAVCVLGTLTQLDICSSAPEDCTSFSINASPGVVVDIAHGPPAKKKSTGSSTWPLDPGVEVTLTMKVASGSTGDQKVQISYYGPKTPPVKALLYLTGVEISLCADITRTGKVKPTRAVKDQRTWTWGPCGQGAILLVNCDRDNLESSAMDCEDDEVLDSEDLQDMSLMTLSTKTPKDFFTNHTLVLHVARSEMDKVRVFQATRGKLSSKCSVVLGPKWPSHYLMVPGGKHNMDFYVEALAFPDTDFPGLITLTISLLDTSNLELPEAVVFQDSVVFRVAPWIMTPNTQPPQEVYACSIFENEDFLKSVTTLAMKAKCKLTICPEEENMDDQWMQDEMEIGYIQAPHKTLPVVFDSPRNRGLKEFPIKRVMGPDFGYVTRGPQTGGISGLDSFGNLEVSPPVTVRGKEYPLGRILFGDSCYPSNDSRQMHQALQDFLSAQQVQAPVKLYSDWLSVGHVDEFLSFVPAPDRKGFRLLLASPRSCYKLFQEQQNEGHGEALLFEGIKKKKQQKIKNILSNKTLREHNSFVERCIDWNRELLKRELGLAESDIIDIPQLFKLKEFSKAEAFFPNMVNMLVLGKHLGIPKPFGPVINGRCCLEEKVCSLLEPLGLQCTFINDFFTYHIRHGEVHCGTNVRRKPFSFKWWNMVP

SMILES	inhibition
Cc1cc(C(=O)CSc2nc(N)cc(=O)[nH]2)c(C)n1CCc1ccc(Cl)cc1	13.4%
CN(C)S(=O)(=O)c1cccc(-c2nn(-c3ccccc3)cc2/C=C2\SC(=S)N(CC(=O)O)C2=O)c1	2.15%
COc1ccc(C(=O)Nc2nc(-c3ccc(S(=O)(=O)N4CCOCC4)cc3)cs2)cc1	18.9% (active)

Target: Serine protease HTRA1 (Homo sapiens) (UniProt Q92743)
Experiment: confirming inhibition of human HTRA1 – biochemical, fluorescence polarization, confirmation (AID 540248;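 active = mean inhibition over three repeats above a set limit taken from the earlier primary screen, cut at about 37% in these data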;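 also: 0% = HTRA1 with DMSO and 100% = wells lacking HTRA1; inhibitors block probe binding so polarization drops and inhibition rises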)
Conditions: recombinant HTRA1, FP-rhodamine activity-based probe, at 5.96 µM, hits give high values

SMILES	inhibition
Cc1ccc(/C=N/NC(=O)c2cc3ccccc3cc2O)o1	38.8% (active)
O=C(N/N=C/c1cccnc1)c1cc2ccccc2cc1O	13.8%
N#C/C(=C\c1ccc(O)c(O)c1)C(=O)NCc1ccccc1	84.8% (active)
CC(C)C1N=C2c3ccccc3N=C(SCC(=O)c3ccc(O)c(O)c3)N2C1=O (stereo not given)	57% (active)

Target: Toll-like receptor 9 (Homo sapiens) (UniProt Q9NR96)
Experiment: disruptors of TLR9 binding to MyD88 – cell-based, CHO, BLA complementation, fluorescence, triplicate, confirmation (AID 540250;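 active = mean inhibition across three repeats above about 21% taken from the earlier screen, limit read from the data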;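 also: blue over green emission ratio reports constitutive TLR9 MyD88 association via BLA complementation; 0% = DMSO vehicle wells and 100% = clavulanate BLA inhibitor wells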)
Conditions: CCF4 FRET ratio, at 4.98 µM, hits give high values

Toll-like receptor 9 (Homo sapiens), sequence (Q9NR96 whole entry, looked up): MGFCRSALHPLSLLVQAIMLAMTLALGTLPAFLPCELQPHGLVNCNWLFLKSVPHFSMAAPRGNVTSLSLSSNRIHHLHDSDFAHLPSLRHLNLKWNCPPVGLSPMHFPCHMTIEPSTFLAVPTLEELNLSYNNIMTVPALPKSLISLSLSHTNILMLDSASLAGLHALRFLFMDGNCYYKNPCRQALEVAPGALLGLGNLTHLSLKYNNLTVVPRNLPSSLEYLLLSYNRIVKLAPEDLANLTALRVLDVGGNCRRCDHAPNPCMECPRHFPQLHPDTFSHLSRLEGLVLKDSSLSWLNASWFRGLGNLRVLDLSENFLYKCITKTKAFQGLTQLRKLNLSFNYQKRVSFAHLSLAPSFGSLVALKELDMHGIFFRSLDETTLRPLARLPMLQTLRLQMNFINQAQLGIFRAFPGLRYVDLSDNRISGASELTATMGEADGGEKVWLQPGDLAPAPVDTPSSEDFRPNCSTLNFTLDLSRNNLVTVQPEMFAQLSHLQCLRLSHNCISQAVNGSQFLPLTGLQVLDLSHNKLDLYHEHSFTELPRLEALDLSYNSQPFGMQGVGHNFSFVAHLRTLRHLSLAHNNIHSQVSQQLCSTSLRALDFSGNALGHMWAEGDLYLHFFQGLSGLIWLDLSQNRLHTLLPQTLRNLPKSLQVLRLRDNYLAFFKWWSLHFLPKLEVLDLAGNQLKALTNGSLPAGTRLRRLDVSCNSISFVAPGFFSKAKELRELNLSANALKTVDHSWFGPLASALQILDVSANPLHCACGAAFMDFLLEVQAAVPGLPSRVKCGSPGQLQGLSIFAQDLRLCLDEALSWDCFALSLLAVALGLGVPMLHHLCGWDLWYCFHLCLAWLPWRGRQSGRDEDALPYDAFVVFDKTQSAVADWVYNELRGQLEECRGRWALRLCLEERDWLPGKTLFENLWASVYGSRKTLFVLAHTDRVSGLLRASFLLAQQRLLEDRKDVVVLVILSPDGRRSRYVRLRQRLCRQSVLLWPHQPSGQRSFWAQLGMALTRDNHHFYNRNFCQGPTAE

SMILES	inhibition
Nc1c(C(=O)c2cccs2)sc2nsc(SCCN3CCCCC3)c12	31.7% (active)
O=C(/C=C(O)/C=C/c1ccc(O)cc1)/C=C/c1ccc(O)cc1	39.7% (active)
COc1cc(/C=C(\C#N)c2nc3c(s2)CC(C)CC3)ccc1O (stereo not given)	7.82%

System: not listed separately
Experiment: BLA reporter readout interference – cell-based, fluorescence, artefact control for TLR9-MyD88 binding inhibitor project (AID 540251;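 active = mean inhibition above a 50% cutoff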;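 also: counterscreen of TLR9-MyD88 hits on CMV-driven BLA in CHO-K1 cells; 0% = DMSO alone and 100% = clavulanate blocking BLA; higher means less blue over green ratio so more BLA blockade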)
Conditions: CHO-BLA cells, CCF4 FRET ratio, at 4.98 µM, hits give high values

SMILES	inhibition [%]
Nc1c(C(=O)c2cccs2)sc2nsc(SCCN3CCCCC3)c12	27.5
O=C(/C=C(O)/C=C/c1ccc(O)cc1)/C=C/c1ccc(O)cc1	42.9
COc1cc(/C=C(\C#N)c2nc3c(s2)CC(C)CC3)ccc1O (stereo not given)	17

System: not listed separately
Experiment: CHO cell viability loss – luminescence, single concentration, cytotoxicity control for TLR9-MyD88 binding inhibitor project (AID 588336; in the data active = inhibition above about 11%)
Conditions: TLR9-MyD88 CHO cells cytotoxicity, at 4.98 µM, hits give high values

SMILES	inhibition
Nc1c(C(=O)c2cccs2)sc2nsc(SCCN3CCCCC3)c12	10.9% (active)
O=C(/C=C(O)/C=C/c1ccc(O)cc1)/C=C/c1ccc(O)cc1	6.33%
COc1cc(/C=C(\C#N)c2nc3c(s2)CC(C)CC3)ccc1O (stereo not given)	0.65%

Target: Receptor-interacting serine/threonine-protein kinase 2 (Homo sapiens) (UniProt O43353)
Experiment: inhibitors of RIPK2 association with NOD2 – fluorescence, CHO cells, BLA complementation, triplicate, confirmation (AID 624370;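 active = mean inhibition across replicates above a set limit taken from the earlier primary screen, cut at about 21% in these data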;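 also: 0% = DMSO-only wells and the high end = clavulanate BLA-blocked wells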)
Conditions: CCF4 FRET, at 4.98 µM, hits give high values

Receptor-interacting serine/threonine-protein kinase 2 (Homo sapiens), sequence (O43353 whole entry, looked up): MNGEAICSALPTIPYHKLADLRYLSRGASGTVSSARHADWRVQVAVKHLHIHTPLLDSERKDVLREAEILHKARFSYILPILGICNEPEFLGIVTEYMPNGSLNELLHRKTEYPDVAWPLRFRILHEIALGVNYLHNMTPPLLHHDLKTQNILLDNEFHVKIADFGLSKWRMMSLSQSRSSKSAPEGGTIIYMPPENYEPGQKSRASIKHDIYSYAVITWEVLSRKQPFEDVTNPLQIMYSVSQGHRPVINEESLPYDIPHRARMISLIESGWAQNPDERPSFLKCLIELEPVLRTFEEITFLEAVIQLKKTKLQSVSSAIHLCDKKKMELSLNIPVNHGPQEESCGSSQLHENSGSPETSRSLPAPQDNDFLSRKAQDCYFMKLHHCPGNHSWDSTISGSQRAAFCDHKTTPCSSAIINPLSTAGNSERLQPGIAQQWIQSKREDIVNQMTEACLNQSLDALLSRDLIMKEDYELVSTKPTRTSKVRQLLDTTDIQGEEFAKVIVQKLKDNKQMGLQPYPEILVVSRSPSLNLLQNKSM

SMILES	inhibition
Nc1c(C(=O)c2cccs2)sc2nsc(SCCN3CCCCC3)c12	19.8%
O=C(/C=C(O)/C=C/c1ccc(O)cc1)/C=C/c1ccc(O)cc1	64.2% (active)
COc1cc(/C=C(\C#N)c2nc3c(s2)CC(C)CC3)ccc1O (stereo not given)	29.5% (active)

System: not listed separately
Experiment: BLA reporter readout interference – cell-based, CHO-K1 CMV-bla, CCF4 FRET, fluorescence, artefact control for NOD2-RIPK2 interaction inhibitor project, confirmation (AID 624371;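 active = mean inhibition above the low-control mean inhibition plus three low-control SD, cut at about 11% in these data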;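 also: 0% = DMSO only wells and 100% = clavulanate high control wells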)
Conditions: CCF4 FRET ratio, counterscreen, at 4.98 µM, hits give high values

SMILES	inhibition
Nc1c(C(=O)c2cccs2)sc2nsc(SCCN3CCCCC3)c12	36.9% (active)
O=C(/C=C(O)/C=C/c1ccc(O)cc1)/C=C/c1ccc(O)cc1	65.5% (active)
COc1cc(/C=C(\C#N)c2nc3c(s2)CC(C)CC3)ccc1O (stereo not given)	39.6% (active)
